Six molecules from PubChem BioAssay can be followed below.

Active and inactive are the calls of the source.

The target of one assay is Albumin (Bos taurus) (UniProt P02769). Kind of assay: compounds binding labelled BSA control protein – biochemical, small-molecule microarray, Alexa647 label, 635/667 nm fluorescence, artefact control for SMM control protein annotation, profiling panel (AID 1118).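 Also: score merges 667 nm emission intensity and signal-to-noise per printed compound spot.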 Particulars: BSA-A647 binding, fluorescence 635 nm, higher = more signal.
Assay [1] can be described thus: probe aXIP binding to arrayed compounds – biochemical, NeuroSMM set, 635/667 nm fluorescence, primary screen (AID 1119).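 Also: probe is the protein aXip251-270 applied at 1 µg/mL to compound-printed slides; binding of probe to printed compounds measured as 667 nm fluorescence plus signal to noise.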 Particulars: small-molecule microarray, higher = more signal, called active from +8 up or from −8 down.
Assay [2] is described as follows: probe aNOTCH3 binding on compound microarray – biochemical, small-molecule microarray, 635/667 nm fluorescence, primary screen (AID 1120).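 Also: probe is a biotin-tagged antibody raised against NOTCH3 rather than NOTCH3 protein; score merges spot fluorescence near 667 nm with spot signal to noise.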 Particulars: higher = more signal.
A short description of assay [3]: probe aNOTCH2 binding on compound microarray – biochemical, small-molecule microarray, 635/667 nm fluorescence, primary screen (AID 1121).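 Also: score merges feature fluorescence read at 667 nm with its signal to noise.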 Particulars: higher = more signal.
Assay [4] has as its target Carbonic anhydrase 2 (Homo sapiens) (UniProt P00918). Put plainly: compounds binding carbonic anhydrase 2 – biochemical, small-molecule microarray, Alexa647-labelled CAII, profiling panel (AID 1122). Particulars: CAII-A647 binding fluorescence, higher = more signal.
A short description of assay [5]: COS7 lysate on small-molecule microarray, probe aHis, 635 nm (AID 1123).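 Also: z-score combines 667nm fluorescence intensity with signal-to-noise per printed compound spot.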 Particulars: COS7 cell lysate, fluorescence, higher = more signal.
Assay [6] is described as follows: probe aLAP1 signal on lysate-treated microarray – cell lysate, small-molecule microarray, COS7 lysate, primary screen (AID 1124).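 Also: lysate comes from COS7 cells expressing LAP1 and is applied at 0.3 µg/mL; score merges spot fluorescence near 667 nm with signal-to-noise over triplicate slides.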 Particulars: probe aLAP1, fluorescence, higher = more signal.
The subject of another assay is Sam68 (KHDRBS1). Put plainly: compounds binding KHDRBS1 protein – biochemical, small-molecule microarray, 635 nm fluorescence, primary screen (AID 1125).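 Also: score merges 667 nm channel intensity with signal to noise over triplicate slides.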 Conditions: higher = more signal.
Assay [7] concerns Chordin-like protein 2 (CHRDL2). Kind of assay: compounds binding chordin-like 2 – biochemical, small-molecule microarray, 635 nm fluorescence, primary screen (AID 1126).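 Also: printed compound slides probed with Chrdl2 protein at 4 µg/mL for 1 h at 4 C; score merges 667 nm emission intensity with signal to noise over three replicate slides.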 Conditions: fluorescence 635 nm, higher = more signal.
Assay [8] deals with Concanavalin-A (Canavalia ensiformis) (UniProt P02866). Put plainly: compounds binding concanavalin A lectin – biochemical, small-molecule microarray, Alexa647 label, 635 nm, artefact control for SMM control protein annotation, primary screen (AID 1127).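 Also: z combines 667 nm emission intensity with signal-to-noise across three replicate slides.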 Particulars: ConA-A647 binding fluorescence, higher = more signal.
Assay [9] can be described thus: compounds binding Alexa647 anti-His antibody – biochemical, small-molecule microarray, 635 nm fluorescence, artefact control for SMM control protein annotation, primary screen (AID 1128).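 Also: score merges feature fluorescence with signal-to-noise for each printed compound spot.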 Particulars: higher = more signal.
Assay [10] deals with Human papillomavirus type 1a E7 protein (residues 1-88). Kind of assay: HPV1a E7 small-molecule binders, primary screen, biochemical, small-molecule microarray, residues 1-88, 635 nm (AID 1129). Particulars: small-molecule microarray binding, fluorescence 635 nm; higher = more signal.
In assay [11] the target is Focal adhesion kinase 1 (Homo sapiens) (UniProt Q05397). Kind of assay: PTK2 protein binding on printed compound slides – biochemical, small-molecule microarray, 635/667 nm fluorescence, BSA, DTT, primary screen (AID 1130).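 Also: composite of spot emission at 667 nm and signal to noise over triplicate slides.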 Particulars: 635 nm fluorescence, higher = more signal.
Assay [12] deals with Fibrinogen (Alexa647-labelled). Put plainly: Alexa647-fibrinogen binding to printed small molecules – biochemical, small-molecule microarray, 635/667 nm fluorescence, artefact control for SMM control-protein annotation, profiling panel (AID 1131).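 Also: z-score merges 667 nm fluorescence with per-spot signal-to-noise over triplicate slides.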 Conditions: fibrinogen-A647 binding fluorescence, higher = more signal.
For assay [13], the target named is Follistatin (Homo sapiens) (UniProt P19883). Put plainly: FST protein binding to printed compounds – biochemical, small-molecule microarray, 635/667 nm fluorescence, primary screen (AID 1132). Particulars: 635 nm fluorescence, higher = more signal.
The target of assay [14] is Fibroblast growth factor 2 (Homo sapiens) (UniProt P09038). Put plainly: basic fibroblast growth factor binding to printed compounds – biochemical, small-molecule microarray, 635/667 nm fluorescence, primary screen (AID 1133). Particulars: FGF2, fluorescence 635/667, higher = more signal.
Assay [15] can be described thus: JC-1 mitochondrial potential readout, lung cancer cells – cell-based, A549, JC-1 fluorescence, basal, 24 h, 100 nL, profiling panel (AID 1138).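 Also: A549 lung adenocarcinoma cells under basal conditions with no added stimulus; test concentration not given here.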 Conditions: higher = more signal.
The subject of the next assay is Lefty1. Kind of assay: Lefty1 protein binding to printed compounds – biochemical, small-molecule microarray, 635/667 nm fluorescence, primary screen (AID 1139). Particulars: fluorescence 635/667, higher = more signal.
Assay [16] concerns wheat germ agglutinin (Triticum aestivum), Alexa647-labelled. Put plainly: Alexa647-WGA lectin binding to printed small molecules – biochemical, small-molecule microarray, 635/667 nm fluorescence, artefact control for SMM control-protein annotation, profiling panel (AID 1140).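 Also: score merges 667 nm feature emission with signal to noise over triplicate slides.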 Particulars: WGA-A647 binding, 635 nm fluorescence, higher = more signal.
The target in assay [17] is Luciferin 4-monooxygenase (Photinus pyralis) (UniProt P08659). Put plainly: inhibition of purified Photinus pyralis luciferase – biochemical, luminescence, purified enzyme, 2006 set, primary screen (AID 1141).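 Also: cell-free assay with purified firefly luciferase at 100 ng per well in PBS; test concentration not given here.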 Conditions: purified firefly luciferase, SteadyGlo luminescence, 30 min; higher = more signal, called active from +8 up or from −8 down.
Chain of Luciferin 4-monooxygenase (Photinus pyralis) (P08659 whole entry, looked up): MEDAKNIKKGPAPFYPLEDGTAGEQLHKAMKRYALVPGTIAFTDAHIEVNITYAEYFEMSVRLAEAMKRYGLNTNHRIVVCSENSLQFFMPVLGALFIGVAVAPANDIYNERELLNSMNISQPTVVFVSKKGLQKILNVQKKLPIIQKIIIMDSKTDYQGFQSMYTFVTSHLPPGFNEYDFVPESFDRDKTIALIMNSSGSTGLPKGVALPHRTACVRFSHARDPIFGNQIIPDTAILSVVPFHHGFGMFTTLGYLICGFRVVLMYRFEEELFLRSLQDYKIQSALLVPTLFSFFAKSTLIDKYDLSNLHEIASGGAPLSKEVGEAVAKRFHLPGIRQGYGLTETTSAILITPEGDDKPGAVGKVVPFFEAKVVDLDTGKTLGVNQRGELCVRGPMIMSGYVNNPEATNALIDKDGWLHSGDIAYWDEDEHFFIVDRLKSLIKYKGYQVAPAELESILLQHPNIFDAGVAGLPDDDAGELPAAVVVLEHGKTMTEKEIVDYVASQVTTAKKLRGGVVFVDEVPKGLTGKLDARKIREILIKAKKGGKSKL

Chain of Concanavalin-A (Canavalia ensiformis) (P02866 whole entry, looked up): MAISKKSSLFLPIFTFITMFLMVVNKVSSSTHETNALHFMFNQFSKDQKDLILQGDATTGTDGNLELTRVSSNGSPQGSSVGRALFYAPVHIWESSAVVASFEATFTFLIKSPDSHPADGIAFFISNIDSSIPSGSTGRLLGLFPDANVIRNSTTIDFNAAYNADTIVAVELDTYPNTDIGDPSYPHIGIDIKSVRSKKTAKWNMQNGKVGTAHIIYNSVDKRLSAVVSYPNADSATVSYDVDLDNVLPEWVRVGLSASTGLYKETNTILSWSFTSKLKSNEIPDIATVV
Chain of Albumin (Bos taurus) (P02769 whole entry, looked up): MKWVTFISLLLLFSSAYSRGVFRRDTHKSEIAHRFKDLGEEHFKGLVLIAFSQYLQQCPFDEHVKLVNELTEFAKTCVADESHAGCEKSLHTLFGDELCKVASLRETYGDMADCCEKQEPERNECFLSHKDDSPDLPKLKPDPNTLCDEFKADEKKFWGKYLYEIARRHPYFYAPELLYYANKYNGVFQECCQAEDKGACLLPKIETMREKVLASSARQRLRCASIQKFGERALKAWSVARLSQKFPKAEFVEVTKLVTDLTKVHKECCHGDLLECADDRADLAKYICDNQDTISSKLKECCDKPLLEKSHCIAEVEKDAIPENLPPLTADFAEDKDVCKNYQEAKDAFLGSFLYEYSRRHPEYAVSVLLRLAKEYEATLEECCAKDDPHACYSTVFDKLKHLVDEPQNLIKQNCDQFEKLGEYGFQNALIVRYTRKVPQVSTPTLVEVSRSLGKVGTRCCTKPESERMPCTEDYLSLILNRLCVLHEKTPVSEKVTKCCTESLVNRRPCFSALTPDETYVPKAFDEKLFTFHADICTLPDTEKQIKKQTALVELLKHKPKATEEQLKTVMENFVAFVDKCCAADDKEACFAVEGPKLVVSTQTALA
Chain of Follistatin (Homo sapiens) (P19883 whole entry, looked up): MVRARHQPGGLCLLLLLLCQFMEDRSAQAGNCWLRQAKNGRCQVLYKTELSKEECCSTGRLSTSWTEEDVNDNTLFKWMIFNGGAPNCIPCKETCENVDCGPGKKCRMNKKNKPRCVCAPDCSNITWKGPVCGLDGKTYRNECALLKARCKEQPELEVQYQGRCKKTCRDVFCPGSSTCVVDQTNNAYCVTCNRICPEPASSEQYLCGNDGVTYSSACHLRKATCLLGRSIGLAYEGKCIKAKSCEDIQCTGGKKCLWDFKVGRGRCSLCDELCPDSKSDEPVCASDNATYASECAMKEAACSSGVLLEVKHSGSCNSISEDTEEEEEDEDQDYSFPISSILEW
Chain of Fibroblast growth factor 2 (Homo sapiens) (P09038 whole entry, looked up): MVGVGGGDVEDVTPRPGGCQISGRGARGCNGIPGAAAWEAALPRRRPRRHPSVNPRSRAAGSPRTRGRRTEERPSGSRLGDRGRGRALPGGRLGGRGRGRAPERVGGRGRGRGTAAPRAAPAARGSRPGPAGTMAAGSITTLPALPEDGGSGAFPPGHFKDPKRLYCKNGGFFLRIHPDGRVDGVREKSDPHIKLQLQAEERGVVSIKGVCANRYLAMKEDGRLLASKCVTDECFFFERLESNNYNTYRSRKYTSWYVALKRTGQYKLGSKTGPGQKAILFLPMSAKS
Chain of Focal adhesion kinase 1 (Homo sapiens) (Q05397 whole entry, looked up): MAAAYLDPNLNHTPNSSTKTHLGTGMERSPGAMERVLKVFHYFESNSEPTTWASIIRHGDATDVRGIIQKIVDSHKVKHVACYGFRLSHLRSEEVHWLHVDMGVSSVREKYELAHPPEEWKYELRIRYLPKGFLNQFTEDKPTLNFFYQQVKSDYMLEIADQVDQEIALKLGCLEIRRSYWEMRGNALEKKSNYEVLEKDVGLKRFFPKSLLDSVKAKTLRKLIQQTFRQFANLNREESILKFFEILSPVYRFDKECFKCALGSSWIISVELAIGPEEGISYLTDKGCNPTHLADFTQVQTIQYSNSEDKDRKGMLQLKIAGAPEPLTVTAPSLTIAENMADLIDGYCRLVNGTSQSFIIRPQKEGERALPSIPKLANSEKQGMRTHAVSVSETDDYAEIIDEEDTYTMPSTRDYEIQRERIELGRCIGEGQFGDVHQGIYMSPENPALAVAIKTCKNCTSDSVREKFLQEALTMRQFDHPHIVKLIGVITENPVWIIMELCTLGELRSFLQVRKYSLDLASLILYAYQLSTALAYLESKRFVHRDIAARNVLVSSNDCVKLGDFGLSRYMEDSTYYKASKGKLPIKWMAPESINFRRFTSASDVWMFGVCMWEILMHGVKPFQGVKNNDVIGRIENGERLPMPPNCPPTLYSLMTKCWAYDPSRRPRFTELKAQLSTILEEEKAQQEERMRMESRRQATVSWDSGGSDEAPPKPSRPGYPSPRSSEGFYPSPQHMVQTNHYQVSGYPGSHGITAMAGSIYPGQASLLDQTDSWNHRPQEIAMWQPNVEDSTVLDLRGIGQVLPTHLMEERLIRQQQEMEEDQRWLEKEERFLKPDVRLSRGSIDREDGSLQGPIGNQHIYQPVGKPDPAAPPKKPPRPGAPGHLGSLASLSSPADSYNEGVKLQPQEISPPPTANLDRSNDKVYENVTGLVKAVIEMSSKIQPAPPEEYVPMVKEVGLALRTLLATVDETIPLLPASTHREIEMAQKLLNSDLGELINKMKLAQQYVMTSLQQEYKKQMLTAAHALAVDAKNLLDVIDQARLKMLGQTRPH

For `CO[C@@H]1COC(=O)[C@H](COCc2ccccc2)NC(=O)CC=C[C@@H](C)[C@H](OC)COC(=O)[C@@H](C)NC(=O)CC=C[C@H]1C`, the composite z-score with Albumin (Bos taurus) is -0.764; in assay [2], 0.127; in [3] it was -0.126; in assay [4], -0.557; in [5], -0.887; in assay [6], -0.184. The composite z-score is 0.0125 in the assay on Sam68 (KHDRBS1); 1.02 in assay [7]; -3.28 in assay [8]; -1.39 in [9]; -1.64 in assay [10]; -0.474 in assay [11]. The composite z-score in assay [12] was -1.65; in assay [13], 1.07; in assay [14], 1.16; in the assay with Lefty1, 0.979; in assay [16], -0.999. Also, the composite Z-score in assay [1] was -0.0478 (inactive). Also, the z-score in assay [15] is 1.27; in assay [17], -0.963 (inactive).
Regarding `CC(C)CN1CCc2nc(-c3ccccc3)c3c(c2C1)CO[C@@H](C)C3`, the composite z-score stood at 0.729 with Albumin (Bos taurus); 0.0636 in assay [2]; 0.0341 in assay [3]; 0.465 in assay [4]; 0.798 in assay [5]; 0.0322 in assay [6]. The composite z-score with Sam68 (KHDRBS1) was found to be 1.29; in assay [7] it was 0.53; in assay [8], 1.11; in assay [9], 0.454; in [10] it was 1.16; in assay [11] it was 0.741. The composite z-score is 0.756 in assay [12]; 0.785 in assay [13]; 0.525 in [14]; 0.923 with Lefty1; 0.963 in assay [16]. In assay [1], the composite Z-score is -0.548 (inactive). Besides, the z-score was 0.0232 in assay [15] and -0.628 (inactive) in assay [17].
Take `CCc1cc2c(nc1CC)CCN(CCC(C)=NOCC[C@@H]1C=C[C@H](OC(C)=O)[C@@H](COC(C)=O)O1)C2`: the composite z-score with Albumin (Bos taurus) is 0.466; in [2], 0.493; in assay [3], -0.0798; in assay [4], 0.0943; in assay [5], -0.119; in assay [6] it was 0.277. In addition, the composite z-score in the assay on Sam68 (KHDRBS1) was 1.23; in [7], 0.412; in [8], 0.446; in assay [9], 0.345; in assay [10] it was -0.19; in [11] it was 0.174. Besides, the composite z-score in [12] is -0.0226; in assay [13] it was 0.823; in [14], 0.273; in the assay with Lefty1, 1.18; in assay [16] it was 0.0479. The composite Z-score in assay [1] is 0.497 (inactive). In addition, the z-score is 0.677 in assay [15] and 0.855 (inactive) in assay [17].
As for `COC(=O)[C@H](C)NC(=O)CCC1CC(OC(=O)NCc2ccc3c(c2)OCO3)CC2(CCCC(COC(=O)NCCCN3CCCC3=O)O2)O1` (stereo not given in full), the composite z-score with Albumin (Bos taurus) is 0.328; in assay [2] it was 0.186; in [3], -0.293; in assay [4], 0.167; in assay [5] it was 0.639; in [6] it was 0.261. Also, the composite z-score was found to be 1.26 with Sam68 (KHDRBS1); 0.826 in [7]; 0.872 in [8]; 0.23 in assay [9]; 1.03 in assay [10]; 0.174 in [11]. In addition, the composite z-score in assay [12] was found to be 0.861; in assay [13], 0.602; in assay [14], 1.42; in the assay on Lefty1, 0.777; in assay [16], 0.364. Besides, the composite Z-score in assay [1] is 0.3 (inactive). Besides, the values for the z-score in assay [15] and in assay [17] were -0.224 and 0.906 (inactive), respectively.
`C[C@@H]1CC[C@H]2C(=O)O[C@@H](CN=[N+]=[N-])CN2[C@H]1c1ccc(Br)cc1`: the composite z-score was 0.677 with Albumin (Bos taurus); -0.0343 in assay [2]; -0.0287 in assay [3]; 0.236 in assay [4]; 1.02 in [5]; 0.373 in assay [6]. Besides, the composite z-score with Sam68 (KHDRBS1) was determined as 1.12; in assay [7] it was 0.526; in assay [8] it was 1.07; in assay [9], 2.89; in [10], 1.15; in [11], 0.694. Moreover, the composite z-score in assay [12] is 0.952; in assay [13], 0.515; in assay [14], 0.376; in the assay with Lefty1, 0.506; in assay [16] it was 0.829. The composite Z-score in assay [1] is -0.283 (inactive). Besides, the results for the z-score in [15] and in assay [17] were 0.285 and -1.59 (inactive), respectively.
For `Cc1ccc(C(C)C)n1C(=O)OC(C)(C)C`, the composite z-score with Albumin (Bos taurus) is -0.0834; in assay [2] it was -0.118; in assay [3], -0.153; in assay [4] it was -0.0359; in assay [5] it was 0.0884; in [6], 0.322. Moreover, the composite z-score in the assay with Sam68 (KHDRBS1) was 0.456; in assay [7], 0.501; in [8], 0.173; in assay [9], -0.165; in assay [10] it was 0.474; in assay [11], 0.691. The composite z-score was -0.115 in assay [12]; 0.54 in assay [13]; 0.29 in assay [14]; 0.494 in the assay on Lefty1; 0.188 in assay [16]. Further, in assay [1], the composite Z-score is 1.17 (inactive). Moreover, the results for the z-score in assay [15] and in assay [17] were 1.99 and -1.7 (inactive), respectively.
